From PubChem BioAssay (NCATS)
“And” between values parts separate entries of the source, which are not always exact repeats. Equal values may be shown once. Records with an inconclusive call do not appear. A call without a number means that no potency is given here. A number with no mark means an inactive call. The source made the active and inactive calls. Unless noted, calls follow the shape of the dose curve; as a rule, active = well fitted curve in the direction sought with a large enough effect; inconclusive = small, poorly fitted or top-dose-only effect, or another doubt; inactive = no such curve, though single readings can be large; an effect the other way counts as inactive or inconclusive.

Key:
[1] = Primary qHTS for small molecule stabilizers of the endoplasmic reticulum resident proteome: Secreted ER Calcium Modulated Protein (SERCaMP) assay (AID 1508630)
Summary of the method: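 GLuc-SERCaMP-expressing SH-SY5Y cells, pretreated 16 h with compound, are challenged with thapsigargin to empty ER calcium stores; after 4 h, coelenterazine is added directly to the medium and luminescence is imaged.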

[2] = target: Cytochrome P450 2D6 (Homo sapiens) (UniProt P10635); test: Cytochrome P450 family 2 subfamily D member 6 (CYP2D6) small molecule antagonists: luciferase biochemical (cell-free) qHTS assay (AID 1645840; active = well fitted curve in the direction sought with a large enough effect in the repeat runs; an effect the other way counts as inactive or inconclusive; also: nearly all actives have a fitted effect of over 55% in size; also: potency is read from the fitted curve at half-maximal effect)
Summary of the method: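 P450-Glo luminescent screen: recombinant CYP2D6 enzyme–proluciferin substrate mix preincubated with compound 10 min at room temperature, then NADPH regeneration added for 1 h at room temperature. Detection reagent added for 20 min; luciferin light read as relative luminescence units.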

[3] = target: Cytochrome P450 2C9 (Homo sapiens) (UniProt P11712); test: Cytochrome P450 family 2 subfamily C member 9 (CYP2C9) small molecule antagonists: luciferase biochemical (cell-free) qHTS assay (AID 1645842; active = well fitted curve in the direction sought with a large enough effect in the repeat runs; an effect the other way counts as inactive or inconclusive; also: nearly all actives have a fitted effect of over 55% in size; also: potency is read from the fitted curve at half-maximal effect)
Summary of the method: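 Luminescence, after 20 min with luciferin detection reagent, reflected CYP2C9 turnover during a 1 h NADPH-driven reaction at 37C. Enzyme-substrate mix contained 0.4% bovine serum albumin and was preincubated with compound 10 min at room temperature.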

[4] = target: Papain (Carica papaya) (UniProt P00784); test: Primary qHTS assay for inhibitors of the protease papain (AID 1645873);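 also: papain turnover of Z-FR-AMC read as the AMC fluorescence gain over 10 min; series mostly up to about 50 µM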
[5] = Primary qHTS for inhibitors of nuclear receptor binding SET domain protein 2 (NSD2) in an isogenic RCH-ACV NSD2 p.E1099K mutant (9B) (AID 1645876); also: nearly all actives have a fitted effect of over 70% in size; also: potency is read from the fitted curve at half-maximal effect
[6] = A High-Content qHTS Against Drug Library for the Identification of Small Molecules that Inhibit DYT1 Early Onset Primary Dystonia-Associated Cell Pathology (AID 1645839; calls by dose curve; also: potency is read from the fitted curve at half-maximal effect)
Summary of the method: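 Flp-In T-REx 293 cells with tetracycline-inducible EGFP-delE hTOR1A (WT EGFP-hTOR1A as reference), 800 cells/well; compound added with tetracycline, 48 h at 37 C. Fixed, permeabilized cells imaged; %pathology (punctate TorsinA) primary, cell count counterscreen.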

[7] = target: Cytochrome P450 3A4 (Homo sapiens) (UniProt P08684); test: Cytochrome P450 family 3 subfamily A member 4 (CYP3A4) small molecule antagonists: luciferase qHTS assay (AID 1645841; active = well fitted curve in the direction sought with a large enough effect in the repeat runs; an effect the other way counts as inactive or inconclusive; also: nearly all actives have a fitted effect of over 45% in size)
Summary of the method: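 P450-Glo CYP3A4 enzyme with proluciferin substrate preincubated 10 min with compound at room temperature, then NADPH regeneration 1 h. Luciferin detection reagent added for 20 min; luminescence recorded. Ketoconazole positive control.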

Sequence of Cytochrome P450 2D6 (Homo sapiens) (P10635 whole entry, looked up): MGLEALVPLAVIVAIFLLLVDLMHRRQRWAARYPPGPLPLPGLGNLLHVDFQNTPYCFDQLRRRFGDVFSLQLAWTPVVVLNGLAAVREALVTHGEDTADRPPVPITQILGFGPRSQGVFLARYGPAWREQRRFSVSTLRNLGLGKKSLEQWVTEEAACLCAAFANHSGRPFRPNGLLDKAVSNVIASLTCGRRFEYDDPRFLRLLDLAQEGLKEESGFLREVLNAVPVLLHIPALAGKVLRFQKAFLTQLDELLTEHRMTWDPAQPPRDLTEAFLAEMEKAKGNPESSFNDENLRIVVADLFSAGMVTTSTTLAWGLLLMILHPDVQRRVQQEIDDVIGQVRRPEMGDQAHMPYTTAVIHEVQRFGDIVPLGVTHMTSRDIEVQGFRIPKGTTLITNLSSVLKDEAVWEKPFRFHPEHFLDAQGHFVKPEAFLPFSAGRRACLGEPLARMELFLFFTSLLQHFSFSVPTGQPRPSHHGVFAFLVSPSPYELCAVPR
Sequence of Papain (Carica papaya) (P00784 whole entry, looked up, the tested form may be a part): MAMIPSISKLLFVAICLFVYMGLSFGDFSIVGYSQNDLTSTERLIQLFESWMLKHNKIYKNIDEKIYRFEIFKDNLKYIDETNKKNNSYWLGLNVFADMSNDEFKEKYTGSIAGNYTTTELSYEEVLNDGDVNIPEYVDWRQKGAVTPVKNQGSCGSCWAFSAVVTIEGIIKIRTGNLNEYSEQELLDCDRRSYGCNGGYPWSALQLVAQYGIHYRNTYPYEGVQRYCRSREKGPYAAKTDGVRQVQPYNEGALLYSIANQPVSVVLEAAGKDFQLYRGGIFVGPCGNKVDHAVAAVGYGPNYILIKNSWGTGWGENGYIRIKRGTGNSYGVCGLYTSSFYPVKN
Sequence of Cytochrome P450 2C9 (Homo sapiens) (P11712 whole entry, looked up): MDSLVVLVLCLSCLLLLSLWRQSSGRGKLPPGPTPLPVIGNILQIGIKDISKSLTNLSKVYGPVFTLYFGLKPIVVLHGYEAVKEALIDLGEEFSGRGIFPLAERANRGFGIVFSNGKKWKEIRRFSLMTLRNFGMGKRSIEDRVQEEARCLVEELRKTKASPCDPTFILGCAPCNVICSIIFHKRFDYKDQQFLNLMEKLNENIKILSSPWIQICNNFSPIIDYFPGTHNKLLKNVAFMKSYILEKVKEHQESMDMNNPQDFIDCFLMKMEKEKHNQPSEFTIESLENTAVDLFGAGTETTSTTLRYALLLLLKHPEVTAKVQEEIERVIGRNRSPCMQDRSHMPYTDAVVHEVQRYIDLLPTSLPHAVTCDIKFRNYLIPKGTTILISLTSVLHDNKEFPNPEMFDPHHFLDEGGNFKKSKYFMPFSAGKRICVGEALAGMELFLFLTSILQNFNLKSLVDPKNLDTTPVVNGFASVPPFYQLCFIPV
Sequence of Cytochrome P450 3A4 (Homo sapiens) (P08684 whole entry, looked up): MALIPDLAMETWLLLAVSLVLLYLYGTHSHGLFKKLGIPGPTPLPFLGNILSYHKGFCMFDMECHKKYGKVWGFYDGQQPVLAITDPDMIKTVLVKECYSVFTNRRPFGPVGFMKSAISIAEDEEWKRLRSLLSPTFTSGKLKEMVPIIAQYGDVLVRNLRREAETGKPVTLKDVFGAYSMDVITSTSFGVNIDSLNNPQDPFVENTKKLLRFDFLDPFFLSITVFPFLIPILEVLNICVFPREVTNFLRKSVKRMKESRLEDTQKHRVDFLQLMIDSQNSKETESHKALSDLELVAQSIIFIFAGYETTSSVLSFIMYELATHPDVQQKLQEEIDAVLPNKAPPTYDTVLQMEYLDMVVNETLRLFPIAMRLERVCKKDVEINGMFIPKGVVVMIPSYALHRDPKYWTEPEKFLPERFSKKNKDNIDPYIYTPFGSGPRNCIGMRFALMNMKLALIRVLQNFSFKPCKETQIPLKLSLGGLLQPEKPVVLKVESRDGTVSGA

SMILES | Potency [1] | Potency [2] | Potency [3] | Potency [4] | Potency [5] | Potency [6] | outcome [7]
CCCCCCCC/C=C\CCCCCCCC(=O)NCc1ccc(O)c(OC)c1 | inactive | inactive | 1.1 µM (active) and 1.69 µM (active) | inactive | 2.66 µM (active) |  | 
CCc1c(C)[nH]c2c1C(=O)C(CN1CCOCC1)CC2 (stereo not given) | inactive |  |  | inactive |  | inactive | 
c1ccc2c(c1)CCCC2C1=NCCN1 (stereo not given) | inactive |  |  | inactive | inactive | inactive | 
Cc1scc2c1N(C(=O)CN1CCN(C)CC1)c1ccccc1NC2=O |  | inactive | inactive | inactive | inactive | inactive | 
NC(=O)c1cn(Cc2c(F)cccc2F)nn1 |  | inactive | inactive | inactive | inactive | inactive | 
CN/C(=C\[N+](=O)[O-])NCCSCc1ccc(CN(C)C)o1 |  | 15500 nM (active) | inactive |  | inactive | inactive | 
CNCCCN1c2ccccc2CCc2ccccc21 |  |  | inactive | inactive |  |  | 
Cc1ccc(/C(=C\CN2CCCC2)c2ccccn2)cc1 |  |  | inactive | inactive | inactive | inactive | 
CC(C)(Oc1ccc(CCNC(=O)c2ccc(Cl)cc2)cc1)C(=O)O |  | inactive |  | inactive | inactive | inactive | 
CCCCNc1c(C(=O)OCC)c(C)nc2c1cnn2CC |  |  | 17.4 µM (active) | inactive |  | inactive | 
O=C1NCN(c2ccccc2)C12CCN(CCCC(c1ccc(F)cc1)c1ccc(F)cc1)CC2 |  | 436 nM (active) |  | inactive | 4.22 µM (active) |  | inactive
CCn1nc(C(=O)O)c(=O)c2cc3c(cc21)OCO3 |  |  |  | inactive | inactive | inactive | 
CC(=O)OCC1=C(C(=O)O)N2C(=O)[C@@H](NC(=O)Cc3cccs3)[C@H]2SC1 |  | inactive | inactive | inactive | inactive | inactive | 
CCCNC(C)C(=O)Nc1ccccc1C (stereo not given) |  |  | inactive | inactive | inactive | inactive | 
NC/C=C/C(=O)O |  | inactive | inactive | inactive | inactive | inactive | 
CCCCOCCOCCOCc1cc2c(cc1CCC)OCO2 |  | 1.56 µM (active) and 1.74 µM (active) | 340 nM (active) and 123 nM (active) |  | inactive | inactive | 
COCCCC/C(=N\OCCN)c1ccc(C(F)(F)F)cc1 |  | 977 nM (active) | 11 µM (active) | inactive |  |  | 
Fc1ccc(C(c2ccc(F)cc2)N2CCN(C/C=C/c3ccccc3)CC2)cc1 |  |  | 7.76 µM (active) | inactive |  | 12.6 µM (active) | 
